Source: PubChem BioAssay (NCI)
Where “and” joins values, the source holds several entries; their conditions need not be identical. Equal entries are not always repeated. About 83,000 compounds went through this panel and 20% of them were active in at least one assay; those are over-represented in the sample as a whole.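 Results are percent growth after 48 hours of single-concentration exposure. 100 means growth as in untreated cells, lower positive values show inhibition; negative values down to -100 show cell death.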 Unmarked numbers belong to inactive results. Calls of active or inactive are those of the source.

Each compound was assayed on TK-10 renal (assay: NCI-60 one-dose screen, 48 h (100 = growth as untreated, 0 = no growth, -100 = all killed)). Conditions: 10 µM.
Procedure: Growth inhibition of the TK-10 human tumor cell line is measured as a screen for anti-cancer activity. Cells are grown in 96 well plates and exposed to the test compound for 48 hours. Compounds are tested at a single concentration, which is 10^-5 M for most compounds. The reported endpoint is percent growth (GI% or GIPRCNT), where numbers from 0 - 100% represent growth inhibition, and numbers from -100% - 0 represent cell death. For example, a value of 40 represents 60% growth inhibition. A value of 0 means no net growth occurred over the course of the experiment. A value of -40 indicates 40% of cells at the beginning of the experiment died by the end of the experiment. A value of -100 means all cells are dead at the end of the experiment.
NCI-60 Human Tumor Cell Lines Screen was performed using the standard one-dose NCI protocol, which is described in more detail at https://dtp.cancer.gov/discovery_development/nci-60/default.htm.
Compounds with GIPRCNT values below 10 were considered active. Activity score was based on GIPRCNT using the following formula: […]
Score is 0 for GIPRCNT values of 100 or above, 50 for GIPRCNT values of 0, and 100 for GIPRCNT values of -100.
In the case of CC(=O)c1sc2c(c1OC(=O)c1ccc(Cl)cc1Cl)c(=O)n(-c1ccccc1)c(=S)n2-c1ccccc1, the growth is reported as -9.03% (active).
CC(=O)OCC1=CC2OC(=O)C3=COC(OC4OC(CO)C(O)C(O)C4O)C1C32 (stereo not given) gave a growth of 113%.

Same assay, conditions: 10 µM unless noted
O=[N+]([O-])c1ccc(-c2noc(-c3cccs3)n2)cc1 gave a growth of 101%.
CC(O)COc1ccc(-c2ccccc2)cc1 (stereo not given) was tested, and the growth was 106%.
CC(C)=C(NC(=O)c1ccccc1)C(=O)O was tested, and the growth was 106%.
C#C[C@H]1CCCCCC1O (stereo not given in full) was tested, and the growth was 109%.
In the case of N#Cc1ccc(NC(=O)Nc2cccc(C#N)c2)cc1, the growth is reported as 113%.
For COc1ccc2c(NCCCCCCCCNc3c4ccccc4nc4cc(OC)ccc34)c3ccccc3nc2c1, the growth was -72.9% (active).
Work on CCNCCCCNCCCCNCCCCNCCCCNCC yielded a growth of 63.6%.
Work on C/C(=C\c1cc(Cl)ccc1OCC(=O)O)[N+](=O)[O-] yielded a growth of 116%.
CSC[C@H](NC(=O)COc1cccc2cnccc12)C(=O)NC(Cc1ccccc1)C(O)C(=O)N1CSC[C@H]1C(=O)NC(C)(C)C (stereo not given in full) showed a growth of 139%.
In the case of Cc1c(O)cccc1O, the growth is reported as 104%.
COc1ccc(C(C)C=O)cc1 (stereo not given) gave a growth of 92.1%.
COc1ccc2c(c1)CCc1c-2n[nH]c1-c1[nH]nc2c1CCc1cc(OC)ccc1-2 was tested, and the growth was 109%.
Compound CNC(=O)c1ccccc1CC1(O)c2ccccc2Oc2ccccc21 has a growth of 58.9%.
In the case of CC(=O)Nc1ccc(NC(C)=O)c2c1C(=O)c1ccccc1C2=O, the growth is reported as 92.6%.
COc1ncnc2c1cnn2C was tested, and the growth was 108%.
With O=[N+]([O-])c1cccc(N=Nc2ccc(O)cc2O)c1 the growth was 65.7%.
c1ccc(/C(=N\N=C(/c2ccccc2)c2cccs2)c2cccs2)cc1 was tested, and the growth was 104%.
COc1cc2c(cc1OC)[C@H](C(=O)O)[C@@H](c1ccc(OC(C)C)c(OC)c1)N(C)C2=O showed a growth of 96.2%.
NC(C(=O)O)c1ccc([N+](=O)[O-])cc1 (stereo not given) showed a growth of 156%.
In the case of COS(=O)(=O)c1ccc(Br)cc1, the growth is reported as 97.5%.
Work on O=C(O)c1cc([N+](=O)[O-])ccc1Cl yielded a growth of 81.2%.
Compound COc1cc(CCN=Cc2ccccc2O)c([N+](=O)[O-])cc1OC has a growth of 96.9%.
With N#Cc1ccc(OC(=O)Nc2ccc(Cl)c(Cl)c2)cc1 the growth was 90.7%.
CC(C)C1CCCCC1O (stereo not given) gave a growth of 110%.
COc1ccc(C2(O)CCCCC2)cc1 showed a growth of 113%.
With OC(c1ccccn1)C(O)c1ccccn1 (stereo not given) the growth was 108%.
Work on CC(C)=CC(=O)OC(=O)C=C(C)C yielded a growth of 102%.
In the case of NC(=O)N/N=C\c1ccco1, the growth is reported as 100%.
COC(=O)CCCCC1=CCC2C(=O)C=C(O)C2C1 (stereo not given) was tested, and the growth was 96.4%.
In the case of Cc1ccc(C(O)C2CC2)cc1 (stereo not given), the growth is reported as 116%.
With O=C(O)CCCc1ccccc1 the growth was 98.9%.
Work on CC(=O)OC(C(=O)O)c1ccccc1 (stereo not given) yielded a growth of 117%.
With O=[N+]([O-])c1ccc(CO)cc1 the growth was 99.8%.
CC(=Nc1ccccc1)C1=C(O)C(Cc2cccc(F)c2)NC1=O (stereo not given) gave a growth of 44.4%.
Cc1ccc(C)n1-c1ccsc1C(=O)NNC(=O)C(Cl)Cl showed a growth of 112%.
CCCNC(=O)c1ccc(S(N)(=O)=O)cc1 was tested, and the growth was 119%.

Same assay, conditions: 100 µM
In the case of CC(=O)c1sc2c(c1OC(=O)c1ccc(Cl)cc1Cl)c(=O)n(-c1ccccc1)c(=S)n2-c1ccccc1, the growth is reported as 2.01% (active) and -66.5% (active).
With CC(=O)OCC1=CC2OC(=O)C3=COC(OC4OC(CO)C(O)C(O)C4O)C1C32 (stereo not given) the growth was 81% and 93.8%.
